Compound activity (PubChem BioAssay)
Sfp inh: blocks B. subtilis Sfp PPTase activity; Biochemical Sfp PPTase activity, qHTS; Potency, µM, hits mostly inhibitors; hit rate 3.5% among 310,000; AID 1490;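 note: the enzyme is Sfp with the accession as filed and its product quenches rhodamine fluorescence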
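Compounds were incubated with enzyme (final 15 nM) for 15 min at room temperature before substrate addition started the reaction. Fluorescence at 525 nm excitation, 598 nm emission was recorded immediately and after 30 minutes.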
PLK1 PBD inh: blocks phosphopeptide binding to human PLK1 polo-box domain | hit rate 2.8% among 360,000 | Potency, µM, hits mostly inhibitors | Plk1 PBD binding of FITC phosphopeptide, fluorescence polarization; note: series mostly up to about 57 µM; nearly all actives have a fitted effect of over 65% in size
Target sequence (P53350 whole entry, looked up, the tested form may be a part): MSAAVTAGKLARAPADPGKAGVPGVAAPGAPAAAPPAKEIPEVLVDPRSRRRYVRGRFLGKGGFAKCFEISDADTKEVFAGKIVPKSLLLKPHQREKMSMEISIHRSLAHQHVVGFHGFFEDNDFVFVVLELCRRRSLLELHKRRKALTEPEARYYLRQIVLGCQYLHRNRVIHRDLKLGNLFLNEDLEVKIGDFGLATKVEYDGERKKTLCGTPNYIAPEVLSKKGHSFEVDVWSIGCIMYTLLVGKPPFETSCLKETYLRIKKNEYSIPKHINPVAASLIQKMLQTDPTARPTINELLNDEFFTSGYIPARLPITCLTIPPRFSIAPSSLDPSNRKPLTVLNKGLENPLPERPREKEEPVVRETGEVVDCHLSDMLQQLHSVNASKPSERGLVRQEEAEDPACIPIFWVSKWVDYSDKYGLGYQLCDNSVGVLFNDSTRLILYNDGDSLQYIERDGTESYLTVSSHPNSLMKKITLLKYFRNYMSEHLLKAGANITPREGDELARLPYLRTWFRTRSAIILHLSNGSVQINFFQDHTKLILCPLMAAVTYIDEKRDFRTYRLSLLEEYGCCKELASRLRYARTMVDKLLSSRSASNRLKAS
Gal4-VP16 FLuc: Gal4-VP16 reporter inhibition counter-screen | Drosophila S2 Gal4-VP16 UAS-luciferase, luminescence, 20 h | Potency, µM (top dose mostly 53.6 µM), hits mostly inhibitors | hit rate 3.5% among 310,000;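 note: Gal4-VP16 expression switched on by copper sulfate through the metallothionein promoter; nearly all actives have a fitted effect of over 50% in size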
RORgamma inh: blocks mouse ROR gamma transcriptional activity; P51450; Drosophila S2 Gal4-RORgamma UAS-luciferase reporter, 20 h; Potency, µM (series often up to 53.6 µM), actives largely listed as inhibitors; hit rate 5.4% among 310,000; note: nearly all actives have a fitted effect of over 60% in size
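Stably transfected Drosophila Schneider cells are the test system, with ROR gamma fused to Gal4 and luciferase under UAS control; luminescence is read after 20 hr of 700 uM copper sulfate induction at ambient temperature.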
ALDH1A1 block: blocks purified human ALDH1A1 activity; Potency, µM (doses to about 75.3 µM), usual class: inhibitors; hit rate 7.3% among 220,000; AID 1030; Purified ALDH1A1, NADH fluorescence, propionaldehyde substrate; active = well fitted inhibition curve with a large enough effect, not every such curve was filed as active; inconclusive = small, poorly fitted or top-dose-only effect, or another doubt; inactive = no such curve, though single readings can be large or run the other way
Hits are given with their value; 0 = inactive; ? = inconclusive; - = not tested or not shown; [ ] = remark or other dose. Most compounds without a hit are left out; they make up all but 12% or so of the library. Unless noted, calls come from the whole dose curve; as a rule, active = well fitted curve in the direction sought with a large enough effect; inconclusive = small, poorly fitted or top-dose-only effect, or another doubt; inactive = no such curve, though single readings can be large; an effect the other way counts as inactive or inconclusive.

SMILES	Sfp inh	PLK1 PBD inh	Gal4-VP16 FLuc	RORgamma inh	ALDH1A1 block
COc1cc2[nH]c(=S)nc(NC3CCCCCC3)c2cc1OC	0	0	0	?	0
CO[C@@H]1COC(=O)[C@H](C)NC(=O)C/C=C\[C@@H](C)[C@@H](NS(=O)(=O)c2ccc(C)cc2)COC(=O)C/C=C\[C@@H]1C	?	-	0[10 µM]	0[10 µM]	0[13.5 µM]
C[C@]12C[C@@](C)(C=C1/C=C/c1ccc(C(F)(F)F)cc1)C(=O)C[C@H]2c1ccc(C(F)(F)F)cc1	0	-	0	0	0
Cc1nc(-c2cccc(Cl)c2)n[nH]1	0	0	0	?	-
COc1ccc(-c2csc(NC(=S)NC(=O)/C=C/c3ccc(C(C)C)cc3)n2)cc1OC	0	0	7.9µM	4µM	-
O=C(CSc1nnc(-c2cccs2)n1-c1ccccc1)NCc1ccc2c(c1)OCO2	0	0	0	0	0
O=C(CCCSc1nc2ccccc2s1)NCc1ccco1	0	0	11µM	14µM	?
O=C(/C=C/[C@H]1O[C@@H](n2ccc(=O)[nH]c2=O)[C@H](O)[C@@H]1O)NCCN1CCCC1	-	0	-	-	-
CC(C)(Oc1ccc(-c2ccco2)cc1)C(=O)O	35µM	-	0	0	?
COc1ccc(NC(=O)/C(C#N)=C\c2ccc(-c3cccc(C(=O)O)c3C)o2)cc1	0	0	?	3.98µM	-
S=C(N/N=C1\CCc2ccccc21)NC1CCCCC1	0	0	5.6µM	1µM	?
COc1ccc(-c2cn3ccccc3n2)cc1OC	89µM	0	0	0	?
OC[C@@H]1CN(Cc2ccc(Cl)cc2)C[C@H](n2cnc3c(NC4CC4)ncnc32)O1	-	0	-	-	-
Cc1ccc(CSCCNC(=O)/C=C/c2ccccc2Cl)cc1	0	0	0	0	4.5µM
COc1ccc(-n2c(=O)c(-c3cccs3)nc3cnc(N4CCNCC4)nc32)cc1	?	-	10µM	?	?
O=C(NCCc1ccccc1)c1ccc([N+](=O)[O-])cc1	0	0	?	7.9µM	0
O=C(O)c1ccc(N/C(=N\S(=O)(=O)c2ccc(Cl)cc2)c2ccccc2)cc1	0	0	0	0	-
c1ccc(-n2c(SCc3nc(-c4cccs4)no3)nnc2-c2ccco2)cc1	0	0	0	0	7.1µM
OCC#CCSc1nnc(-c2ccccc2Br)o1	0	0	0	0	20µM
Cc1ccc2c(c1)S(=O)(=O)N(C)C(c1ccccc1)=C2	-	0	-	-	-
Cc1ccc(N2C(=O)CC(Sc3nc4ccccc4o3)C2=O)cc1Cl (centres undefined)	50µM	0	?	?	1.4µM
Cn1c(=O)c2c(nc(SC3C(=O)CC(C)(C)CC3=O)n2C)n(C)c1=O	56.2µM	0	0	0	0
Cc1ccc(Nc2c(-c3ccc(C)o3)nc3ncccn23)cc1	11µM	0	0	0	-
CN(C)CCC(=O)c1ccc2c(c1)OCO2	0	19µM	6.3µM	2.2µM	0.022µM
Cc1nn(C)cc1-c1n[nH]c(=S)n1-c1ccc(F)cc1	0	0	0	?	0
SMILES	Sfp inh	PLK1 PBD inh	Gal4-VP16 FLuc	RORgamma inh	ALDH1A1 block
Cc1cnc(CNc2nc(-c3ccccc3C(F)(F)F)nc3ccccc23)cn1	0	-	0	0	?
C=CCNC(=S)NNC(=O)c1cccc2ccccc12	0	0	0	1.1µM	0
CCCCN1CC(=O)N2[C@H](c3ccc(OC)cc3)[C@@H]3C(=O)N(CC)C(=O)[C@@H]3[C@]2(Cc2ccccc2)C1=O	0	0	0	0	-
Cc1ccc2oc(-c3ccccc3)c(O)c(=O)c2c1	0	-	14.1µM	6.31µM	0
Cc1csc(NC(=O)c2ccc3ccccc3n2)n1	0	0	7.08µM	2.51µM	-
COC(=O)C/C=C/[C@@H](C)[C@@H](/C=N/O[C@H](C)c1cn([C@@H]2COC[C@H]2O)nn1)NS(=O)(=O)c1ccc(C)cc1	0	-	0	0	0
O=C(Cc1c[nH]c2ccccc12)NCc1ccncc1	0	0	0	0	-
CCc1ccccc1-n1c(-c2ccncc2)n[nH]c1=S	0	0	?	?	?
CCOC(=O)c1ccc(NC(=S)Nc2ccc(C)cc2)cc1	0	0	?	13µM	0
CCCCCCOc1ccc(NC(=O)CC2C(=O)N(CC)C(=S)N2Cc2ccco2)cc1 (centres undefined)	0	0	?	?	0
CC(=O)NC(=S)Nc1sc2c(c1C(N)=O)CCC(C)C2 (centres undefined)	0	0	0	0	8.9µM
COc1ccc2nc(SCC(=O)Nc3ccc4c(c3)CCC4)[nH]c2c1	0	0	0	0	11.2µM
O=c1c(-c2cc(F)cc(F)c2)nc2cnc(N3CCOCC3)nc2n1C1CC1	0	-	0	0	?
COc1cc(NC(=S)NCCC(c2ccccc2)c2ccccc2)cc(OC)c1	0	0	8.9µM	4.5µM	?
C=CC1=C2C=C(C3CC3)N(CCN3CCOCC3)C=C2C(=O)C(C)(OC(=O)c2ccco2)C1=O (centres undefined)	0	-	-	-	?
CC1=NN(C(N)=S)C(=O)C1N=Nc1cccc2ccccc12 (centres undefined)	0	-	2.8µM	0.63µM	14µM
Cc1cccc(/C=C2/SC(=O)N(Cc3ccccc3Cl)C2=O)n1	0	0	0	0	3.16µM
O=C(Nc1ccccc1Cl)c1ccccc1	0	0	0	0	0
CO[C@@H]1COC(=O)CCC[C@@H](C)[C@H](OC)COC(=O)[C@H](Cc2ccccc2)NC(=O)C/C=C\[C@H]1C	0	-	0[10 µM]	0[10 µM]	0.016µM
O=C1NCCN1c1ncc([N+](=O)[O-])s1	0	0	0	0	0
COC(=O)[C@@]1(Cc2ccc(F)cc2)[C@H]2c3cc(C(=O)N4CCCC4)n(Cc4c(CO)[nH]cc(C)c4=O)c3C[C@H]2CN1C(=O)c1ccccc1	0	-	0	0	0
O=C(Cn1cnc2cc([N+](=O)[O-])ccc2c1=O)NC1CCS(=O)(=O)C1 (centres undefined)	?	0	0	0	0
CCCCc1c2ccccc2nc2[nH]c3ccccc3c12	0	-	0	?	0
COc1ccc(OC)c(Nc2nc(-c3sc(N)nc3C)cs2)c1	8.9µM	?	0	0	?
Cc1cc(NC(=O)c2cccs2)n(-c2nc3ccccc3[nH]2)n1	0	0	0	0	0
SMILES	Sfp inh	PLK1 PBD inh	Gal4-VP16 FLuc	RORgamma inh	ALDH1A1 block
COCCCn1c(O)c(/C=C2\N=C(C#N)C(=Nc3ccc(C)cc3)O2)sc1=S	12.6µM	0	?	?	-
CCOC(=O)Cc1c(C)nc2c(-c3ccccc3)c(-c3ccccc3)[nH]n2c1=O	0	0	?	13µM	?
COc1cc(/C=N/NC(N)=O)cc(Br)c1OCc1ccc(C)cc1	0	0	0	0	0
FC(F)(F)c1nnc2c(Sc3ccccc3)nc3ccccc3n12	0	0	0	0	0
O=[N+]([O-])c1ccc(C=CC=Cc2ccccc2)cc1	-	0	-	-	-
COc1cc([N+](=O)[O-])cc(/C=N/NC(=O)C(C)Nc2ccccc2C)c1O (centres undefined)	0	0	0.5µM	0.32µM	0
O=[N+]([O-])c1ccc(Nc2nc(N3CCOCC3)nc(N3CCOCC3)n2)cc1	-	0	-	-	-
CCn1c(SCc2nc(-c3cccs3)no2)nnc1-c1c[nH]c2ccccc12	0	0	0	?	0
CC1=C(C(=O)N(C)C)CC(CC(=O)NCc2cccs2)C(=O)N1CCCN1CCCC1=O (centres undefined)	-	0	-	-	-
Cc1ccc(C)c(C(=O)OCC(=O)Nc2cccc(S(=O)(=O)N3CCCCC3)c2)c1	-	0	-	-	-
COc1ccc(-n2nnnc2S(=O)(=O)CC(=O)N2CCCCC2)cc1	0	12µM	4.5µM	2.8µM	6.3µM
